From PubChem BioAssay AID686979 (National Center for Advancing Translational Sciences (NCATS), 2013)
About 50,000 (12%) of roughly 420,000 compounds were called active. Another 26% or so got no clear call; they are omitted. Calls follow the shape of the dose curve; as a rule, active = well fitted inhibition curve with a large enough effect; inconclusive = small, poorly fitted or top-dose-only effect; inactive = flat fitted curve, though single readings scatter. Shown is part of a subset that was picked to be rich in actives.

Assay: qHTS for Inhibitors of human tyrosyl-DNA phosphodiesterase 1 (TDP1): qHTS in cells in presence of CPT; also: nearly all actives have a fitted effect of over 55% in size
Conditions: chicken DT40 Tdp1-/-;hTDP1 cells + 20 nM CPT, ATP luminescence, 48 h; series mostly up to 46.2 µM; activity change, negative = growth inhibition: at the top concentration
Summary of the method: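 Cell growth measured by CellTiter-Glo luminescence after a minimum 48 h, 37 C compound exposure with 20 nM CPT in Tdp1-knockout DT40 cells stably expressing hTDP1, seeded 400/well; qHTS titration format.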
% is scaled to controls: 0 for no effect and ±100 for the full control effect; potency is read from the fitted curve at half-maximal effect.

| Structure (SMILES) | activity change, negative = growth inhibition | Potency |
| --- | --- | --- |
| CCc1ccc(-n2c(SCc3cc(=O)n4cc(Br)ccc4n3)nc3[nH]ncc3c2=O)cc1 |  | 23.1 µM (active) |
| CCOC(=O)C1(CCOc2ccccc2)CCN(Cc2ccc(C#CCCO)cc2)CC1 |  | 18.4 µM (active) |
| CCC(=O)N1CCCC1(C)C(=O)Nc1ccc2c(c1)CCN2C(C)=O (stereo not drawn) | 2.65% (inactive) |  |
| COC(=O)C(C)N=Cc1ccccc1 (stereo not drawn) | -12.3% (inactive) |  |
| CCN(CC)S(=O)(=O)c1ccc(OC)c(NC(=O)CCc2c(C)noc2C)c1 | 1.45% (inactive) |  |
| COCCn1c(CN2CCC(Cc3ccccc3)CC2)nc2c1c(=O)n(C)c(=O)n2C |  | 8.2 µM (active) |
| CCC(C)NC(=O)Cn1c(=O)n(-c2ccc(Cl)cc2)c(=O)c2c3c(sc21)CCCC3 (stereo not drawn) | -16.5% (inactive) |  |
| Cc1cc(C)c(S(=O)(=O)Nc2c(C)n(C)n(-c3ccccc3)c2=O)cc1[N+](=O)[O-] |  | inactive |
| CN(CC(=O)NCCc1ccccn1)S(=O)(=O)c1ccc(Cl)cc1 | 3.55% (inactive) |  |
| COc1ccc(C=Nc2cccc3ncccc23)cc1 | -27.3% (inactive) |  |
| O=C(Nc1ccc2nc(SCC(=O)N3CCCc4ccccc43)sc2c1)c1ccc(F)cc1 |  | 5.8 µM (active) |
| CC(C)NC(=O)NC(=O)CSc1nnc(-c2ccccc2F)n1N | -22.8% (inactive) |  |
| Cc1ccc(N2CC(C(=O)Nc3ccc(S(=O)(=O)N4CCCC4)cc3)CC2=O)cc1C (stereo not drawn) | -24.4% (inactive) |  |
| O=Cc1c(Nc2ccccc2Cl)nc2ccccn2c1=O | 9.71% (inactive) |  |
| O=C1NC(CC(=O)N2CCC(n3c(C4CCC4)nc4cccnc43)CC2)c2ccccc21 (stereo not drawn) | -6.43% [at 9.04 µM] (inactive) |  |
| Cc1cc(SCc2c(F)cccc2Cl)nc(=O)[nH]1 | 0.592% (inactive) |  |
| COc1ccc(CC(=O)N2N=C(C)CC2(O)C(F)(F)F)cc1 (stereo not drawn) |  | 2.91 µM (active) |
| COc1cc(Cl)c(NC(=O)CC(C)S(=O)(=O)c2cc3c(cc2C)NC(=O)CO3)c(OC)c1 (stereo not drawn) | -13.4% (inactive) |  |
| O=S(=O)(NC1CCCCC1N1CCC(O)CC1)c1ccc(Cl)cc1 (stereo not drawn) | -20.2% (inactive) |  |
| CC(=O)c1sc(N2C(=O)c3oc4ccccc4c(=O)c3C2c2ccc(C)cc2)nc1C (stereo not drawn) | 7.1% (inactive) |  |
| O=C(NCc1ccccc1Cl)C(=O)NCC1CCCN1S(=O)(=O)c1cccs1 (stereo not drawn) | -14.6% (inactive) |  |
| C/C=C1\C2C=C(C)CC1(N)c1ccc(=O)[nH]c1C2 (stereo not drawn) | -4.72% [at 92.5 µM] (inactive) |  |
| Cc1cccc(NC(=O)C2CCCN2S(=O)(=O)c2cccc3nsnc23)c1C (stereo not drawn) | -20.7% (inactive) |  |
| Cc1cc(C(=O)N/N=C/c2ccc(N3CCOCC3)cc2)c(C)o1 | -6.34% (inactive) |  |
| Cc1ccc(C)c2[nH]c(=O)c(CCNC(=O)CC(C)C)cc12 | 10.6% (inactive) |  |
| COc1ccc(OC)c(S(=O)(=O)Nc2c(C)nn(C)c2C)c1 | -1.71% (inactive) |  |
| Nc1nc(Nc2ccccc2)nc(NCCO)c1[N+](=O)[O-] | -8.15% (inactive) |  |
| Cc1cc(C(=O)N/N=C/c2ccccn2)c2ccccc2n1 | 1.01% (inactive) |  |
